Pf growth 48h: inhibits P. falciparum growth in the first generation, 48 h | P. falciparum luciferase growth in erythrocytes, 48 h | Potency, µM (titrated, usually from 28.7 µM), usual class: inhibitors | hit rate 5.9% among 310,000
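Growth was read as firefly luciferase luminescence after a 48 h, 37 C, 5% CO2 exposure of compounds to reporter-bearing P. falciparum cultures (0.1% parasitemia, 2% hematocrit final) in Albumax-supplemented RPMI 1640.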
Shiga toxin inh: Shiga toxin inhibition. Vero cells, Shiga toxin protein synthesis inhibition reporter. inhibition, % at 38.7 µM. hit rate 9.2% among 290,000. AID 2315; in the data active = inhibition mostly above about 28%, no sharp cut-off; inactive = mostly below about 43%
Giardia FBPA inh: inhibitors of Giardia lamblia fructose-1,6-bisphosphate aldolase; A8B2U2; purified Giardia FBPA; Potency, µM (titrated, usually from 59.6 µM), most hits filed as inhibitors; hit rate 0.71% among 290,000; note: nearly all actives have a fitted effect of over 55% in size
Target sequence (A8B2U2 whole entry, looked up): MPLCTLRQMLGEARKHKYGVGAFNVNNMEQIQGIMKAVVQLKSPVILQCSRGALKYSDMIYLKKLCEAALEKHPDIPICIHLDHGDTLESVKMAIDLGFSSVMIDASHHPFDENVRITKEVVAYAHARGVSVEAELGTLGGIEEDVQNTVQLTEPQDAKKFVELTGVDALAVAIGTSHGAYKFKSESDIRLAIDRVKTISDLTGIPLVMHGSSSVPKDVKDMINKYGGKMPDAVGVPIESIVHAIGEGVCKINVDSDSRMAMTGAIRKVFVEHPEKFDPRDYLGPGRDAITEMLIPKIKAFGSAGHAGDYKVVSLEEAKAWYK
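Giardia FBPA (40 nM reagent) was preincubated 10 min at RT with compound (up to 57.5 uM final), then substrate plus GAPDH/TPI/NAD/arsenate coupling system with diaphorase/resazurin was added; resorufin fluorescence (525/598 nm) was read after 20 min.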
CHX counter: affects cycloheximide protein synthesis inhibition readout, counter-screen | max response, % | cell reporter, cycloheximide protein synthesis inhibition counterscreen | hit rate 12% among 300,000; in the data active = max response mostly above about 13%, no sharp cut-off; inactive = mostly below about 14%; note: read at 38.3 µM for the half of the compounds with a filed dose
NS1 inh: inhibitors of influenza NS1 protein function; hit rate 0.4% among 270,000; Potency, µM (doses to about 46.1 µM); calls by dose curve; note: actives are rising curves; nearly all actives have a fitted effect of over 50% in size
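Recovery from NS1-induced slow growth read by OD600 in budding yeast switched to galactose assay medium (pH 6.0, -URA) at 1:100 dilution. Compound 23 nl per well; the matching strain lacking NS1 serves as control.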
Pf growth 96h: inhibits malaria parasite growth, 96 h | Potency, µM (highest dose often 28.7 µM), hits mostly inhibitors | P. falciparum luciferase reporter growth, 96 h | hit rate 6.9% among 320,000 | AID 504834
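Two-generation exposure (96 h) targets delayed-death phenotype. Reporter parasites carrying integrated firefly luciferase, in red cells at 2% hematocrit and 0.05% parasitemia final, kept at 37 C, 5% CO2; luminescence loss indicates inhibition.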
Hits are given with their value; i = inactive; ? = inconclusive; nt = no result given; [ ] = remark or other dose. Rows were chosen to be rich in hits. Some 21% of all compounds tested hit in one or more screens of this group. Unless noted, calls come from the whole dose curve; as a rule, active = well fitted curve in the direction sought with a large enough effect; inconclusive = small, poorly fitted or top-dose-only effect, or another doubt; inactive = no such curve, though single readings can be large; an effect the other way counts as inactive or inconclusive.

SMILES	Pf growth 48h	Shiga toxin inh	Giardia FBPA inh	CHX counter	NS1 inh	Pf growth 96h
CNC(=S)NNC(=O)COc1cccc(C)c1C	i	i	i	i	i	8.28µM
COC(=O)c1ccc2c(c1)NC1=C(C(=O)CC(C)(C)C1)C(c1ccncc1)N2 (stereo unspecified)	i	83.6	i	42.2	i	i
CC1CCC(C(=O)O)NC1c1ccc(C#CCN(C)C)cc1 (stereo unspecified)	nt	nt	i[12.9 µM]	nt	nt	nt
N#Cc1cc2c(nc1SCC(=O)N1CCCCC1)CCCCC2	i	99.6	i	61.0	i	i
Cc1ccc(NC(=O)Cn2cccc2C2=NC(c3ccccc3)CO2)cc1C (stereo unspecified)	i	i	i	i	i	?
COc1ccccc1/C(O)=C(\C#N)c1nc2ccccc2[nH]1	i	i	i	i	nt	i
Cc1cnc(=O)[nH]c1SCc1ccc([N+](=O)[O-])cc1	i	i	i	i	i	?
COCCn1c(=O)c(CCc2ccccc2)nc2cnc(Oc3ccc(OC)cc3)nc21	nt	nt	i	nt	nt	nt
C[N+](C)(C)CC(=O)N/N=C\c1c(O)ccc2ccccc12	nt	nt	nt	nt	i	nt
Cc1ccc(S(=O)(=O)N(C)C)cc1NC(=O)c1ccncc1	i[5.75 µM]	i	i	i	nt	i[5.75 µM]
O=C1NC(=O)/C(=C\c2cn(CC(=O)N3CCOCC3)c3ccccc23)S1	i	i	?	i	i	i
Cn1cc(C(=O)N/N=C/c2c(O)ccc3ccccc23)ccc1=O	2.62µM	i	i	i	nt	i
Cc1nn(-c2ccccc2)c(C)c1C(=O)OCc1ccc(C#N)cc1	i	i	i	36.4	i	i
O=C(CN1CCOCC1)Nc1nc2ccc([N+](=O)[O-])cc2s1	i	i	i	i	i	i
COc1ccc(C(=O)c2nccc3ccccc23)cc1	i	i	i	37	nt	i
COc1ccc(C(=O)c2ccc(OC)c(N)c2)cc1N	i	122	i	50	i	nt
CCCC[N+]12C3C[C@H](C4[C@H](O)[C@]5(C[C@@H]41)c1ccccc1N(C)[C@@H]35)[C@H](CC)[C@H]2O (stereo partly specified)	13.1µM	i	i	i	i	?
COc1cccc(C2=CC(c3cccc(OC)c3OC)n3nnnc3N2)c1 (stereo unspecified)	i	41	i	30	i	?
FC(F)(F)c1ccccc1-c1nc(NCCN2CCOCC2)c2ccccc2n1	nt	nt	i	nt	nt	nt
CCc1n[n+](CC(=O)c2ccccc2)c(N)s1	i	i	i	21.7	nt	i
COCCn1c(COc2ccc(OC)cc2)nc2ccccc21	i	48.5	i	22.5	i	nt
COc1ccc(C(Cl)=C(c2ccc(OC)cc2)c2ccc(OC)cc2)cc1	9.3µM	i	i	i	i	?
Fc1ccc(-c2csc3ncnc(N4CCN(Cc5ccccc5)CC4)c23)cc1	?	i	nt	i	i	9.3µM
O=C(N/N=C/c1c(O)ccc2ccccc12)c1cccnc1	?	i	i	i	i	i
O=C(NCC(c1cccnc1)N1CCN(c2ccc(F)cc2)CC1)OCc1ccccc1 (stereo unspecified)	nt	i	?	i	i	i
SMILES	Pf growth 48h	Shiga toxin inh	Giardia FBPA inh	CHX counter	NS1 inh	Pf growth 96h
COC(=O)C1=C(c2ccc(C(C)=O)cc2)C[C@@H]2CC[C@H]1N2C(=O)N1CCC(C)CC1	13.1µM	nt	nt	nt	nt	i
O=C(/C(=C\c1ccccc1)c1nc2ccccc2[nH]1)c1ccc(Cl)cc1	?	21.0	i	18.9	i	?
COCCCNC(=O)CSC1=Nc2ccccc2C2=NC(Cc3c[nH]c4ccccc34)C(=O)N12 (stereo unspecified)	i	i	i	i	i	5.22µM
CCN1CCN(C(=O)/C=C/c2cccc(Cl)c2)CC1	i	i	i	15	i	i
Cc1ccc(S(=O)(=O)NC(C)(C)CSc2nnc(Nc3ccccc3)s2)cc1	nt	i	i	i	i	12µM
Cc1ccc(C(=O)N/C(=C\c2sccc2C)C(=O)NCc2ccco2)cc1	i	i	i	i	i	3.29µM
c1ccc2c(Oc3ccc4c(c3)OCO4)nncc2c1	i	76.0	i	29.4	i	i
Cc1nnc(N(C)C(=O)c2ccncc2)s1	i	i	i	i	i	i
CCN(CC)CC#CCC(O)(c1ccccc1)C1CCCCC1 (stereo unspecified)	i	i	i	i	i	i
O=C(Nc1c(C(=O)N2CCCCC2)cnn1-c1ccccc1)c1ccccc1F	i	i	nt	i	i	?
COc1ccccc1NS(=O)(=O)c1cccc(C(=O)N2CCCCCC2)c1	?	nt	nt	nt	nt	i
Nc1ccc(S(=O)(=O)N2CCOCCOCCOCCOCCOCC2)cc1	i	nt	i	i	i	i
Cc1cc2ncn(S(=O)(=O)N3CCCCC3)c2cc1C	i	i	i	i	i	nt
O=C(Nc1nc2ccccc2n1CCN1CCCCC1)c1ccc(Cl)cc1	nt	i	i	i	i	i
CC(=O)c1cc(NC(=O)c2ccccc2)c(=O)oc1C	?	i	i	i	i	i
CC(=O)c1ccc(N/N=C2/CCCNC2=O)cc1	?	i	i	22	i	i
CC(C)c1cccc(C2=CC(=O)C[C@H](c3ccc4c(c3)OCO4)C2)c1	13µM	nt	nt	nt	nt	8.3µM
COCCNC(=O)c1cccc(S(=O)(=O)N2CC3(C)CC2CC(C)(C)C3)c1 (stereo unspecified)	i	nt	nt	nt	nt	?
CC(=O)Nc1ccc(-c2csc(Nc3cccc(C)n3)n2)cc1	i	73	i	50	i	i
CC(=O)Nc1sc(-c2ccc(Cl)cc2)nc1-c1ccccc1	i	i	i	i	i	i
CCC(=O)N1CCN(c2ccccc2NC(=O)COc2ccc(C(C)C)cc2)CC1	10.4µM	i	nt	i	i	?
COC(=O)c1ccc(C(NC(=O)OCc2ccccc2)/C(F)=C/[C@@H](C)C(=O)NCCN2CCOCC2)cc1 (stereo partly specified)	nt	nt	i	nt	nt	nt
COC(=O)c1ccc(CSc2ncnc3sc(C)c(C)c23)o1	i	i	i	i	i	i
CC1=CC(=O)C2=C(C)CC[C@@H]3[C@@H](OC(=O)[C@H]3C)[C@H]12	nt	nt	i	nt	nt	nt
N#Cc1cc2c(nc1SCC(=O)N1CCCCC1)CCCC2	i	i	i	16.7	i	i
SMILES	Pf growth 48h	Shiga toxin inh	Giardia FBPA inh	CHX counter	NS1 inh	Pf growth 96h
Cc1ccc(NC(=O)N2CCCC2C(=O)NCc2ccc(Cl)cc2)cc1 (stereo unspecified)	i	i	i	i	i	?
Cc1ccc2oc(=O)c3cc(C(=O)Nc4cc(-c5cccc(F)c5)no4)sc3c2c1	i	i	i	i	i	?
O=C1c2ccccc2C2(c3ccc(Cl)cc3)NCCN12 (stereo unspecified)	i	i	i	i	i	13.1µM
COc1ccccc1NC(=O)C(=O)NCC(c1ccco1)N1CCc2ccccc2C1 (stereo unspecified)	5.2µM	nt	nt	nt	nt	?
CCc1ccc2oc(-c3cccc(N)c3)nc2c1	i	i	i	i	i	i
CCN(CC(=O)NCc1cccs1)C(=O)c1ccc(S(=O)(=O)N(CC)c2ccccc2)cc1	?	nt	nt	nt	nt	i
CCOC(=O)Cn1c2c(c(=N)c3c1CCC3)CCC2	1µM	i	i	i	i	i
CN(C)c1nc(-c2ccccc2)[n+](C)s1	12µM	i	i	i	i	i
COc1ccc(C(=O)C2CCCN(C3Cc4ccccc4C3)C2)c(OC)c1 (stereo unspecified)	i	73.7	i	24.1	i	i
O=C(COC(=O)Cc1ccc(F)cc1)Nc1ccc(Cl)cn1	i	nt	nt	nt	nt	i
